Measurements from PubChem BioAssay (Tox21).
Unmarked numbers belong to inactive results. Results filed as inconclusive are left out. Where a call stands in place of a potency, no number is given. Active and inactive are the calls of the source. Unless noted, calls follow the shape of the dose curve; as a rule, active = well fitted curve in the direction sought with a large enough effect in the repeat runs; inconclusive = weak or mixed curves; inactive = no such curve, though single readings can be large; an effect the other way counts as inactive or inconclusive.

Columns and labels:
[1] = qHTS assay to identify small molecule agonists of H2AX (AID 1224845; active = well fitted activation curve with a large enough effect in the signal ratio in the repeat runs, not every such curve was filed as active; the % refers to the signal ratio)
Summary of the method: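 Wild-type CHO-K1 cells, plated overnight, exposed 3hr at 37C to 15 concentrations (0.76% DMSO final). Lysed, then HTRF anti-pH2AX (S139) cryptate and anti-H2AX-d2 antibodies, 24 hr room temperature; 665/620 nm emission read.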

[2] = qHTS assay to identify small molecule agonists of the hypoxia (HIF-1) signaling pathway (AID 1224846; active = well fitted activation curve with a large enough effect in the signal ratio in the repeat runs, not every such curve was filed as active; the % refers to the signal ratio)
Summary of the method: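 Reporter induction in HRE-bla ME-180 cells is taken as agonism: cells sit 5 hrs after plating, receive compounds or DMSO only, incubate 17 hrs at 37C under 5% CO2, and are loaded with CCF4-AM for beta-lactamase FRET measurement.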

[3] = qHTS assay to identify small molecule agonists of H2AX - cell viability counter screen (AID 1224847; calls by dose curve; also: top concentration of the series differs between compounds; nearly all actives have a fitted effect of over 30% in size)
Summary of the method: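 We seed wild-type CHO-K1 cells overnight, treat them for 3 hr at 37C with compounds in 15-concentration series, and quantify remaining viability by CellTiter-Glo luminescence.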

[4] = qHTS assay to identify small molecule antagonists of the estrogen related receptor (ERR) signaling pathway from Tox21 library (AID 1224848); also: nearly all actives have a fitted effect of over 50% in size; also: potency is read from the fitted curve at half-maximal effect
Summary of the method: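 Quantitative high-throughput format: ERR reporter cells (2,000/well) pre-incubated 6 h, treated 18 h at 37 C with compounds in DMSO alongside positive and negative controls, then read by ONE-Glo luminescence.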

[5] = qHTS assay to identify small molecule agonists of the estrogen related receptor (ERR) signaling pathway from Tox21 library (AID 1224849; calls by dose curve; also: nearly all actives have a fitted effect of over 15% in size); conditions: ERR reporter cell line, ONE-Glo luciferase, 18 h; at 92.4 µM (top of the series) unless noted
Summary of the method: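 Tox21 compounds tested for ERR agonism in an NTP reporter cell line: 18 h treatment at 37 C, then ONE-Glo luminescence.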

[6] = qHTS RealTime-Glo MT Cell Viability Assay in HepG2 cells - 24 hour (AID 1224867); also: nearly all actives have a fitted effect of over 50% in size
Summary of the method: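 Compound treatment began 5 h after plating HepG2 cells (600/well) with NanoLuc luciferase and prosubstrate. Plates stayed at 37 C for 40 h; luminescence was captured at six time points, 0 h through 40 h.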

[7] = qHTS RealTime-Glo MT Cell Viability Assay in HEK293 cells - 32 hour (AID 1224868); also: top concentration of the series differs between compounds; nearly all actives have a fitted effect of over 50% in size
Summary of the method: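 Quantitative high-throughput screen of the Tox21 10K library in HEK293: cells and RealTime-Glo reagents plated together, compound added at 5 h, luminescence monitored through 40 h at 37 C.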

[8] = A CellTox Green Cytotoxicity Assay to monitor cytotoxicity in HEK293 cells - 0 hour (AID 1224869); also: nearly all actives have a fitted effect of over 50% in size
Summary of the method: (§1)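 Tox21 screen in HEK293: membrane-impermeant cyanine dye fluoresces on binding dead-cell DNA; compound pinned 5 h post-seeding, plates held at 37 C, signal read repeatedly through 40 h.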

[9] = qHTS RealTime-Glo MT Cell Viability Assay in HepG2 cells - 40 hour (AID 1224870); also: nearly all actives have a fitted effect of over 50% in size
Summary of the method: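 HepG2 cells (600/well) mixed with RealTime-Glo MT reagent, settled 5 h at 37 C/5% CO2 before compound addition. Nonlytic NanoLuc luminescence from viable-cell prosubstrate reduction read repeatedly during 40 h treatment at 37 C.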

[10] = A CellTox Green Cytotoxicity Assay to monitor cytotoxicity in HEK293 cells - 40 hour (AID 1224871); also: nearly all actives have a fitted effect of over 45% in size
Summary of the method: as §1

Compound | outcome [1] | outcome [2] | Potency [3] | Potency [4] | activity change, positive = activation [5] | Potency [6] | Potency [7] | outcome [8] | Potency [9] | Potency [10]
COc1cccc([C@@]2(O)CCCC[C@@H]2CN(C)C)c1 | inactive | inactive | inactive | inactive | 1.87% [at 42.5 µM] | inactive | inactive | inactive | inactive | inactive
CCOC(=O)N(C)N=O | inactive | inactive | inactive | inactive | -2.98% | inactive | – | inactive | inactive | inactive
OP(O)c1ccccc1 | inactive | inactive | inactive | inactive | 1.75% | inactive | inactive | inactive | inactive | inactive
COc1ccccc1OC | inactive | inactive | inactive | inactive | 2.11% | inactive | inactive | inactive | inactive | inactive
O=S1(=O)OCCO1 | inactive | inactive | inactive | inactive | 5.54% | inactive | inactive | inactive | inactive | inactive
CCC(CC)(CNC(=O)CCCO)c1cccc(OC)c1 | inactive | inactive | inactive | inactive | 4.37% [at 42.5 µM] | inactive | inactive | inactive | – | inactive
C[C@H](CN1CCOCC1)C(C(=O)N1CCCC1)(c1ccccc1)c1ccccc1 | inactive | inactive | inactive | 66.3 µM (active) | -33.1% | inactive | – | inactive | inactive | inactive
CCC(C)(C#N)N=NC(C)(C#N)CC (configuration not stated) | inactive | inactive | inactive | inactive | 3.15% | inactive | inactive | – | inactive | inactive
CCCC[N+](=O)[O-] | inactive | inactive | inactive | inactive | -0.684% | inactive | inactive | inactive | inactive | inactive
Cc1ccc(-c2nc3ccc(C)cn3c2CC(=O)N(C)C)cc1 | inactive | inactive | inactive | inactive | 37.3% [at 42.5 µM] (active) | inactive | – | inactive | inactive | inactive
Cn1c(CCCC(=O)O)nc2cc(N(CCCl)CCCl)ccc21 | inactive | inactive | inactive | inactive | -8.11% [at 42.5 µM] | inactive | inactive | inactive | inactive | inactive
CC(Cl)(Cl)Cl | inactive | inactive | inactive | inactive | 4% | inactive | inactive | – | inactive | inactive
NC(=O)CS(=O)C(c1ccccc1)c1ccccc1 (configuration not stated) | inactive | inactive | inactive | inactive | 9.38% [at 42.5 µM] | inactive | inactive | inactive | inactive | inactive
O=[N+]([O-])CCO | inactive | inactive | inactive | inactive | 1.1% | inactive | inactive | inactive | inactive | inactive
CCC(=O)c1ccc(Cl)cc1 | inactive | inactive | inactive | inactive | 6.34% | inactive | – | inactive | inactive | inactive
ClCC1CO1 (configuration not stated) | inactive | inactive | inactive | inactive | -2.49% | inactive | inactive | inactive | inactive | inactive
CNC(=O)Oc1ccccc1C(C)C | inactive | inactive | inactive | inactive | 1.9% | inactive | inactive | inactive | – | inactive
CS(=O)(=O)c1ccc(C(=O)C2C(=O)CCCC2=O)c(Cl)c1COCC(F)(F)F | inactive | inactive | inactive | inactive | -5.95% | inactive | inactive | – | – | inactive
C#CC(C)(C)O | inactive | inactive | inactive | inactive | -2.81% | inactive | inactive | – | inactive | inactive
CCN(CC)C1CCCCC1 | inactive | inactive | inactive | inactive | 0.2% | inactive | inactive | inactive | inactive | inactive
COC(=O)c1ccccc1CS(=O)(=O)NC(=O)Nc1nc(OC)cc(OC)n1 | inactive | inactive | inactive | inactive | -0.138% | inactive | inactive | inactive | – | inactive
CNC(=O)Oc1cc(C)c(N(C)C)c(C)c1 | inactive | inactive | inactive | inactive | 4.59% | inactive | inactive | inactive | – | inactive
Clc1nc(Cl)nc(Nc2ccccc2Cl)n1 | inactive | inactive | inactive | inactive | 2.23% | inactive | inactive | inactive | inactive | inactive
CCC1(c2ccccc2)C(=O)N(COC)C(=O)N(COC)C1=O | inactive | inactive | inactive | inactive | 4.72% [at 42.5 µM] | inactive | inactive | inactive | inactive | inactive
